HT1080-NT tox: kills 2HG-producing HT-1080-NT fibrosarcoma cells. HT-1080-NT fibrosarcoma viability, CellTiter-Glo ATP luminescence, 48 h. Potency, µM (doses to about 46.1 µM), most hits filed as cytotoxic. actives 1.6% (n = 360,000);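 further: NT is the 2HG producing partner of a matched IDH1 knockdown line; nearly all actives have a fitted effect of over 55% in size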
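Viability by CellTiter-Glo luminescence after 48 h compound exposure at 37C of HT-1080-NT cells (750/well, RPMI, 5% FBS). % activity scaled between DMSO wells and medium-only wells, then curve-fitted and categorized by curve class.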
MCF10A rereplic: inducers of DNA re-replication in MCF 10A breast cells; MCF 10A DNA re-replication, Hoechst nuclear intensity, 48 h; Potency, µM (highest dose often 46.1 µM), usual class: activators; actives 2.9% (n = 350,000); further: nearly all actives have a fitted effect of over 50% in size
KB-3-1 tox: kills parental KB-3-1 adenocarcinoma cells; actives 1.4% (n = 400,000); Potency, µM (series often up to 46.1 µM), hits mostly cytotoxic; KB-3-1 viability, CellTiter-Glo ATP luminescence, 72 h; further: nearly all actives have a fitted effect of over 60% in size
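Cells are dispensed, compounds pinned in, plates held at 37 °C for 72 h, then CellTiter-Glo is added and luminescence read after 10 minutes. Cell line: parental KB-3-1 in phenol-red-free DMEM, 10% FBS.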
KB-V1 MDR tox: KB-V1 MDR subline cytotoxicity; KB-V1 MDR cells viability, CellTiter-Glo, 72 h; Potency, µM (titrated, usually from 46.1 µM), actives largely listed as cytotoxic; actives 3.4% (n = 400,000); AID 1347076; further: nearly all actives have a fitted effect of over 60% in size
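KB-V1 MDR subline cells in DMEM (phenol-red free, 10% FBS) exposed to compounds in qHTS concentration series for 72 h at 37 degrees C. Viability read by CellTiter-Glo luminescence; concentration-effect curves fitted after normalization and correction.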
HT1080 IDH1KD tx: toxicity to HT-1080 IDH1 knockdown cells (counter line); HT-1080 IDH1 knockdown viability, ATP luminescence, 48 h; Potency, µM (titrated, usually from 46.1 µM), hits mostly cytotoxic; actives 2% (n = 360,000); AID 686971
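Assay cells: HT-1080 with IDH1 knockdown, 750 per well, RPMI/5% FBS. Exposure: 48 h at 37 °C following 2 h pre-incubation. Read: CellTiter-Glo luminescence; fitted concentration-response, curve class assigned.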
SW480 rereplic: induces DNA re-replication in SW480 colon adenocarcinoma cells | SW480 DNA re-replication, Hoechst DNA content imaging, 48 h | Potency, µM (titrated, usually from 46.1 µM), usual class: activators | actives 1.8% (n = 340,000) | AID 624297; further: nearly all actives have a fitted effect of over 55% in size
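DNA re-replication was detected as more nuclei of elevated Hoechst intensity after 48 hr exposure to compound (23 nL pinned per well of 250 cells).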
A number is an active result; 0 = inactive; ? = inconclusive; - = no result shown; [ ] = another dose, or the depositor's remark. Hits are enriched below; roughly 8% of the tested compounds scored in any of these assays. The call rests on the fitted dose curve; in most records, active means well fitted curve in the direction sought with a large enough effect; inconclusive means small, poorly fitted or top-dose-only effect, or another doubt; inactive means no such curve, though single readings can be large; an effect the other way counts as inactive or inconclusive.

SMILES | HT1080-NT tox | MCF10A rereplic | KB-3-1 tox | KB-V1 MDR tox | HT1080 IDH1KD tx | SW480 rereplic
O=C(c1cccs1)N1CCN(Cc2ccccc2)CC1 | 0 | 0 | 0 | 0 | 0 | 0
O=C(CSc1ncnc2c1oc1ccccc12)N1CCCc2ccccc21 | 0 | 0 | 0 | 0 | 0 | 0
Cc1oc2c(cc(NS(=O)(=O)c3ccc(F)cc3)c3ccccc32)c1C(=O)OCc1ccccc1 | - | - | 0 | 0 | - | -
O=C(N/C(=C/c1ccco1)C(=O)N1CCCCCC1)c1ccccc1 | 0 | 0 | 0 | 0 | 0 | 0
C=CCNC(=O)c1ccc(CN(c2ccc(OCC)cc2)S(=O)(=O)c2ccc(C)cc2)cc1 | ? | 26µM | ? | 0 | ? | ?
Cc1cccn2c(=O)c3cc(C(=O)NC4CCCCC4)n(C)c3nc12 | 0 | ? | ? | ? | 0 | ?
CCOC(=O)c1c(C)n(-c2ccc(C)cc2)c2c(C(C(C)=O)C(=O)O)c(Br)c(O)c(O)c12 (centres undefined) | ? | 0 | 0 | 0 | 0 | ?
Cc1ccc2nc(SCc3ccc([N+](=O)[O-])cc3)nc(C)c2c1 | 0 | 0 | ? | 0 | 0 | 0
COc1cc(NCc2ccc3nc(N)nc(N)c3c2C)cc(OC)c1OC | - | 0 | - | - | - | 0
COc1ccc(NC(=O)Nc2nccs2)cc1 | ? | ? | ? | 7.31µM | ? | 11.6µM
NC(=O)c1c(NC(=O)CSc2nnc(Cc3ccccc3)n2Cc2ccco2)sc2c1CCC2 | 0 | 0 | 0 | 15µM | ? | 0
CCN(C(=O)CSc1nc2ccccc2n1Cc1ccc(F)cc1Cl)c1ccccc1 | - | - | 0 | ? | - | -
COc1ccccc1N(Cc1ccccc1)S(=O)(=O)c1cccc(C(=O)O)c1 | 0 | 0 | 0 | 0 | 0 | 0
O=C1/C(=C/c2cccnc2)CCc2c1[nH]c1ccccc21 | 15µM | ? | 0 | 13µM | 13µM | 21µM
COc1ccc(C2CC(c3cccs3)=NN2C(=O)c2ccccc2)cc1OC (centres undefined) | 0 | 0 | 0 | 0 | 0 | 0
CCN(Cc1ccccc1)S(=O)(=O)c1ccc(C(=O)N(CCCN(C)C)c2nc3cc(C)cc(C)c3s2)cc1 | 16µM | 23µM | ? | ? | 23µM | 0
COc1cccc(NC(=O)c2cccc(OC)c2OC)c1 | 0 | 0 | 0 | 0 | 0 | 0
Clc1ccc(C[n+]2cc(-c3ccccc3)n3c2CCCCC3)c(Cl)c1 | 15µM | 0 | 2.1µM | ? | 16µM | 0
O=C1CCc2cc(NS(=O)(=O)c3ccc(Br)cc3)cc3c2N1CC3 | 0 | 0 | 0 | 0 | 0 | 0
COCCN=C1N[C@@H](c2ccccc2)C(C(=O)OC)=C(C)N1Cc1ccccc1 | 0 | 0 | 0 | 0 | 0 | 0
O=C(CC1(O)C(=O)Nc2ccccc21)c1cccc(-n2cccc2)c1 (centres undefined) | 0 | 1.46µM | 0 | 0 | 0 | ?
N=c1sc2ccccc2n1-c1ccccc1 | 0 | ? | ? | ? | ? | ?
Cc1ccc(NC(=O)C2CCN(S(=O)(=O)c3ccc4[nH]c5c(c4c3)CCCCC5)CC2)cc1 | - | - | 0 | 0 | - | -
C=CCc1cc(Cl)ccc1OCCCNC(C)CC (centres undefined) | ? | ? | ? | 13µM | ? | 0
OCCN1CCN(c2ncnc3c2c(-c2ccccc2)cn3-c2ccc(F)cc2)CC1 | ? | 0 | 0 | 0 | 18.4µM | 0
SMILES | HT1080-NT tox | MCF10A rereplic | KB-3-1 tox | KB-V1 MDR tox | HT1080 IDH1KD tx | SW480 rereplic
O=C(Oc1c(CN2CCOCC2)cc(Cl)c2cccnc12)c1ccccc1F | ? | 18µM | 18µM | ? | ? | 6.5µM
COc1ccc(OC)c(-c2cc(C(=O)NCc3cccs3)no2)c1 | 0 | ? | 0 | 16µM | ? | 0
CCCCN(CC)CCCNC(=O)c1cc2cc3ccc(C)cc3nc2o1 | 0 | 0 | 0 | 0 | 0 | 0
Nc1nonc1C(=O)N/N=C/c1cccc([N+](=O)[O-])c1 | 0 | 0 | 0 | 0 | 0 | 0
Clc1ccc(-c2c[n+](Cc3cccc(Cl)c3)c3n2CCC3)cc1 | 0 | 0 | 6.5µM | 0 | ? | 0
Cn1cc(C(=O)N/N=C/c2c(O)ccc3ccccc23)ccc1=O | ? | 25.9µM | ? | 0 | ? | 0
Cc1nc(CSc2nnc(Nc3cccc(C)c3C)s2)cs1 | 0 | 0 | 0 | 18µM | 0 | 0
COCCCNC(=O)c1sc2nc3n(c(=O)c2c1C)CCC3 | - | - | 0 | 0 | - | -
O=C(O)c1cccc(NC(CNS(=O)(=O)c2ccc(Cl)cc2)c2ccccc2)c1 (centres undefined) | 0 | 0 | 0 | 0 | 0 | 0
Cc1c2cnccc2c(C)c2c1oc1ccccc12 | 0 | ? | ? | 12µM | 0 | ?
Cc1ccc(S(=O)(=O)N2CCCCC2CCNC(=O)C(=O)NCc2ccco2)cc1 (centres undefined) | ? | 9.2µM | ? | ? | 13µM | ?
CCOc1ccc(CCNC(=O)c2cc3c(=O)n(CC)c4ccccc4c3s2)cc1OCC | - | - | 0 | ? | - | -
O=C(N/N=C/c1c[nH]c2ccccc12)c1ccn[nH]1 | 0 | 0.581µM | 0 | 0 | 0 | 0
COc1cc(-c2noc(-c3ccc(N4CCN(C)CC4)c([N+](=O)[O-])c3)n2)cc(OC)c1OC | - | - | 0 | 0 | - | -
CCOC(=O)c1cc2c(=O)n3ccccc3nc2n(C)c1=NC(=O)c1c(-c2c(F)cccc2Cl)noc1C | 0 | 23µM | 0 | 0 | 0 | 1.3µM
COc1ccc(-n2ncc3c(=O)n(CC(=O)NC(C)C)cnc32)cc1 | 0 | 0.92µM | 0 | 0 | 0 | 0
CNc1ccc(C(=O)c2ccccc2C(=O)O)cc1[N+](=O)[O-] | 0 | 0 | 0 | 0 | 0 | 0
Cc1cccc(C)c1NC(=O)Nc1nc(CN(C)C)cs1 | ? | - | 0 | 0 | 0 | -
CS(=O)(=O)Nc1ccc(C2=NN(C(=O)c3ccco3)C(c3ccccc3)C2)cc1 (centres undefined) | 0 | 0 | 0 | 16µM | 0 | 0
COc1ccccc1-c1cc(C(=O)NCc2cccs2)no1 | 0 | 0 | 0 | 0 | 0 | 0
Cn1c(=O)c2c(-c3ccc(Cl)cc3)ccnc2n(C)c1=O | - | - | 0 | 0 | - | -
Cc1cc(O)c(-c2cc(C(=O)Nc3ccc(S(=O)(=O)N4CCOCC4)cc3)[nH]n2)cc1C | 14µM | ? | ? | ? | 10µM | ?
CC(c1ccccc1)N1CCn2c(nc3cc(NC(=O)NC4CCCCC4)ccc32)C1 (centres undefined) | 15.8µM | 0 | ? | 0 | ? | ?
CCN(CC)c1ccc(C2=NNC(=O)CC2C)cc1[N+](=O)[O-] (centres undefined) | 0[9.24 µM] | 0 | 0.206µM | ? | ? | 0
O=[N+]([O-])c1cc(C(F)(F)F)cc([N+](=O)[O-])c1NCCCNc1ccc([N+](=O)[O-])c2cccnc12 | 0 | 0 | 0 | 10.3µM | 0 | ?
CN(N=O)c1ccc(/C=C/c2ccccc2)cc1 | - | - | 0 | 0 | - | -
CCOC(=O)c1c(NC(=O)/C=C\C(=O)O)sc(C)c1-c1ccccc1 | ? | 21µM | 0 | 0 | ? | ?
C/C(=N\Nc1nc(N2CCOCC2)nc(N2CCOCC2)n1)c1cccs1 | 0 | 0 | 0 | 0 | 0 | 0
CCC1CSC(Nc2ccc(C(=O)/C=C/c3ccc(Br)cc3)cc2)=N1 (centres undefined) | ? | 16µM | 0 | ? | 18µM | ?
Cc1ccc(Cl)cc1N1CCN(C(=O)CN2C(=O)COc3ccc(S(=O)(=O)N4CCC(C)CC4)cc32)CC1 | - | - | 0 | ? | - | -
